The panel holds about 79,000 compounds, 15% with a hit somewhere; the sample as a whole holds those more often. Cut-off read from the data, not from the text of the source: active = growth inhibition above about 70%; inactive = the rest.
How the values were obtained:
[1] = NCI Yeast Anticancer Drug Screen. Data for the rad50 strain (AID 155);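 note: 0% = growth of vehicle-only cultures of the same strain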; details: S. cerevisiae rad50 strain growth inhibition; at 50.0 µM; stronger effect = higher value
Procedure, shortened: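 Inhibition values express reduced yeast growth in compound-treated cultures relative to vehicle-treated controls.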

[2] = NCI Yeast Anticancer Drug Screen. Data for the mec2-1 strain (AID 157); details: S. cerevisiae mec2-1 strain, at 50.0 µM, stronger effect = higher value
Procedure, shortened: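 Readout is yeast growth inhibition, normalised to vehicle-treated controls, in the mec2-1 strain exposed to compound.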

[3] = NCI Yeast Anticancer Drug Screen. Data for the sgs1 mgt1 strain (AID 161);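 note: 0% = growth of cultures given vehicle only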; details: S. cerevisiae sgs1 mgt1 strain, at 50.0 µM, stronger effect = higher value
Procedure, shortened: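 Compounds are added to genetically altered yeast, and growth is compared with cultures given vehicle alone to give percent inhibition.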

[4] = NCI Yeast Anticancer Drug Screen. Data for the cln2 rad14 strain (AID 165);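 note: 0% = growth equal to vehicle treated cultures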; details: S. cerevisiae cln2 rad14 strain, at 50.0 µM, stronger effect = higher value
Procedure, shortened: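 Relative to vehicle controls, growth inhibition of compound-treated cln2 rad14 yeast was recorded.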

[5] = NCI Yeast Anticancer Drug Screen. Data for the bub3 strain (AID 167); details: S. cerevisiae bub3 mutant strain, at 50.0 µM, stronger effect = higher value
Procedure, shortened: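 Steps: expose the mutant yeast strain to compound; grow alongside vehicle-treated cultures; measure growth; express inhibition against the vehicle cultures.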

[6] = NCI Yeast Anticancer Drug Screen. Data for the mlh1 rad18 strain (AID 175); details: S. cerevisiae mlh1 rad18 strain growth inhibition; at 50.0 µM; stronger effect = higher value
Procedure, shortened: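 Test agents were incubated with a yeast strain of defined genotype (DNA damage repair defect). Inhibition of growth was derived by comparison with vehicle-exposed cultures.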

Measured: growth inhibition

CC(=O)C1CCCCC1
inactive: [1] 26.7% | [2] 11.2% | [3] 4.5% | [4] 11.7% | [5] 1.2% | [6] 16.8%

CN1C(=O)CN2CCc3ccccc3C2c2cc(Cl)ccc21 (centres undefined)
inactive: [1] 33.3% | [2] 26.4% | [3] 47.6% | [4] 22.1% | [5] 48% | [6] 42.1%

O=c1[nH]c(O)c(/C=C2/C=Nc3ccccc32)[nH]1
inactive: [1] 0.45% | [2] -5.85% | [3] -8.35% | [4] -15.2% | [5] 4.1% | [6] 0.6%

O=C(O)[C@@H]1[C@H]2C[C@H]3c4[nH]c5ccccc5c4CCN3C[C@@H]2CC[C@@H]1O
inactive: [1] -10.3% | [2] -27% | [3] 9.45% | [4] 6.5% | [5] -20.6% | [6] -19.9%

CC(=O)OCCC(C)CCC=C(C)C (centres undefined)
inactive: [1] 14.7% | [2] 19.1% | [3] -19.9% | [4] -18.1% | [5] -16.9% | [6] 2.4%

CN(C)C(C)(C)CC(C)(C)C
inactive: [1] 35.7% | [2] 4% | [3] 15.7% | [4] 4.85% | [5] 17.3% | [6] 26.6%

N#CCCc1ccc(O)cc1
inactive: [1] -25.1% | [2] -44.2% | [3] -34.9% | [4] 1.55% | [5] -17.9% | [6] -19.1%

CN(C)CCN(Cc1ccccc1)c1ccccc1
inactive: [1] -16.1% | [2] -41.6% | [3] -13.6% | [4] -10.7% | [5] -20.8% | [6] -12%

CCOC(=O)c1cc(/C=C/c2ccc(Cl)cc2Cl)on1
inactive: [1] -31.4% | [2] -52.7% | [3] -43% | [4] -41.1% | [5] -36.1% | [6] -45.5%

O=c1[nH]nc(SC2CCCCC2)c(=O)[nH]1
inactive: [1] -12.1% | [2] -3.1% | [3] -11.9% | [4] -5.4% | [6] -11.1%
